# Experiments:
# Assay in all cases: PBM binding z-score (relative to random genomic background probes); higher = stronger binding; sequences stand for … in GC…GCGATTGACAGCGTAGAATGAAGG
# [1] = system: FXR:RXRa (NR concentration 270 nM, RXRa partner concentration 90 nM)
# Procedure, shortened: (§1)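 Scanned fluorescence from custom Agilent 4×180K protein-binding microarrays was regression-normalized. Binding z-scores use random background probes as reference. Ligand-free nuclear receptor dimers were incubated on the arrays for 1 h and detected with antibodies against each partner (one per run).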
# [2] = system: LXRa:RXRa (NR concentration 270 nM, RXRa partner concentration 90 nM)
# Procedure, shortened: as §1
# [3] = system: LXRa homodimer (NR concentration 270 nM)
# Procedure, shortened: as §1
# [4] = system: LXRb:RXRa (NR concentration 270 nM, RXRa partner concentration 90 nM)
# Procedure, shortened: as §1
# [5] = system: LXRb homodimer (NR concentration 270 nM)
# Procedure, shortened: as §1
# [6] = system: PPARa:RXRa (NR concentration 270 nM, RXRa partner concentration 90 nM)
# Procedure, shortened: as §1
# [7] = system: PPARg:RXRa (NR concentration 180 nM, RXRa partner concentration 90 nM)
# Procedure, shortened: as §1
# [8] = system: PPARg:RXRa 270nM:90nM, anti-RXR (NR concentration 270 nM, RXRa partner concentration 90 nM)
# Procedure, shortened: as §1
# [9] = system: PPARg:RXRa 30nM:10nM, anti-RXR (NR concentration 30 nM, RXRa partner concentration 10 nM)
# Procedure, shortened: as §1
# [10] = system: PPARg:RXRa 90nM:30nM, anti-RXR (NR concentration 90 nM, RXRa partner concentration 30 nM)
# Procedure, shortened: as §1
# [11] = system: PPARg:RXRa DBDmut IVT, anti-RXR (DBD mutation: RXRa K156A/R161A, NR concentration 270 nM, RXRa partner concentration 90 nM)
# Procedure, shortened: as §1
# [12] = system: PPARg:RXRa IVT, anti-PPARg (NR concentration 270 nM, RXRa partner concentration 90 nM)
# Procedure, shortened: as §1
# [13] = system: PPARg DBDmut:RXRa IVT, anti-PPARg (DBD mutation: PPARg1 K132A/R137A, NR concentration 270 nM, RXRa partner concentration 90 nM)
# Procedure, shortened: as §1
# [14] = system: PPARg DBDmut IVT, anti-PPARg (DBD mutation: PPARg1 K132A/R137A, NR concentration 270 nM)
# Procedure, shortened: as §1
# [15] = system: PPARg homodimer (NR concentration 180 nM)
# Procedure, shortened: as §1
# [16] = system: PXR:RXRa (NR concentration 270 nM, RXRa partner concentration 90 nM)
# Procedure, shortened: as §1
# [17] = system: PXR homodimer (NR concentration 270 nM)
# Procedure, shortened: as §1
# [18] = system: RARa:RXR (NR concentration 270 nM, RXRa partner concentration 90 nM)
# Procedure, shortened: as §1
# [19] = system: RARa homodimer (NR concentration 270 nM)
# Procedure, shortened: as §1
# [20] = system: RARb:RXRa (NR concentration 270 nM, RXRa partner concentration 90 nM)
# Procedure, shortened: as §1
Sequence,PBM binding z-score [1],PBM binding z-score [2],PBM binding z-score [3],PBM binding z-score [4],PBM binding z-score [5],PBM binding z-score [6],PBM binding z-score [7],PBM binding z-score [8],PBM binding z-score [9],PBM binding z-score [10],PBM binding z-score [11],PBM binding z-score [12],PBM binding z-score [13],PBM binding z-score [14],PBM binding z-score [15],PBM binding z-score [16],PBM binding z-score [17],PBM binding z-score [18],PBM binding z-score [19],PBM binding z-score [20]
TCTTGTAGATCAACTGGAGGTTAAGAAAGATCGA,0.425,1.71,1.03,1.22,-0.276,1.53,-0.287,1.31,2.76,1.89,1.68,0.919,0.402,0.432,-0.255,0.704,-0.291,1.13,-0.0829,0.631
CCATACGGGTCACGAGGTTATAGCACGACGAGCG,6.99,4.32,0.528,3.79,-0.0225,5.93,7.19,6.47,3.55,5.37,3.91,5.41,1.88,0.373,2.89,4.5,0.355,5.93,1.79,4.62
AGAATGACGTTATACGTAGATCAGGGAAGAAAGT,-0.751,-0.685,-0.265,-0.753,-0.294,-0.611,0.583,-0.509,-0.197,-0.37,-1.31,-0.2,0.276,1.24,-0.321,-0.696,0.0404,-0.492,-0.733,-0.573
AATACAGGGTCATGGTAGGCCAGAGTACGCACAG,7.24,6.51,2.02,4.67,1.09,6.07,6.85,6.13,2.87,4.97,2.45,4.41,2.48,1.13,3.31,4.8,0.859,5.21,1.28,4.25
AGAATGAGGTTAAAATCAGGGAAACAGAATACAT,2.65,2.59,0.234,2.08,0.345,3.69,2.3,2.46,0.879,1.7,2.34,2.5,0.82,1.18,0.858,1.17,0.655,1.9,0.961,1.59
AGAAAGAGGTTACCAAAGATCAGGGAAACGCTTG,2.31,6.51,-0.18,3.65,0.0945,3.37,2.1,2.36,0.802,1.77,1.97,1.94,0.516,0.104,0.75,1.82,-0.238,2.63,0.245,2.62
CCTAGCAGGCCAAGCTGGGTCACTCAAGGCTTGA,1.55,0.966,-0.429,0.821,-1.36,1.82,-0.199,0.0206,-0.847,-0.107,1.17,0.818,-0.82,-1.65,0.234,0.605,-0.579,1.29,-0.984,1.7
ATATGTAGGTTACATCTGGGTCATTCAGGCTATG,1.65,3.57,1.05,2.18,0.621,4.01,5.41,4.89,2.26,3.88,7.49,7.53,2.55,1.93,1.95,2.11,1.05,2.38,0.399,2.18
TCCAGTTGGTCAAAGGTCACACACTCGAAATGCG,6.2,5.79,3.85,5.42,1.6,6.51,11,9.65,9.86,10.3,3.32,6.12,2.97,1.98,5.35,6.28,2.67,7.69,3.44,5.08
GCTTGTTGGTCAGTAAAAGGTCACACACCGGTCG,3.14,4.29,4.58,4.04,1.25,4.42,3.2,4.25,2.37,4.03,1.37,3.04,0.573,0.581,3.31,4.71,1.12,5.45,1.86,4.32
CAAACTAGGTCACGAAACGTCAAAGTCGAATGAC,4.62,3.49,0.329,2.55,0.542,5.24,9.06,7.26,5.44,7.36,8.38,9.02,2.1,1.7,2,1.76,0.0967,2.91,0.992,4.36
GCGATTGGGGCATCAGCAGGTTACCATAACTTAA,0.0293,-0.187,-0.243,1.24,-0.0268,0.814,0.255,-0.0261,-0.258,-0.582,1.79,0.996,-0.746,-0.408,0.245,0.113,-0.0157,0.281,-0.368,0.823
ATATGCAGGTTAAGGGTCATTCAGGTTGGTTCGC,5.08,4.8,3.05,4.56,1.17,5.84,9.18,7.85,8.36,8.7,3.94,5.19,0.744,1.06,2.9,5.48,1.82,6.03,1.71,3.6
GCAGACAGGTGAAACGCAGGTGACTCAGGGTGGC,0.0191,0.00841,-0.506,-0.401,-1.12,1.18,0.635,0.413,-0.264,-0.0702,0.661,1.27,-0.57,-0.659,-0.182,0.074,-0.467,0.675,-0.193,1.01

# Reference: the supplement of paper PMC6555819
